This is part of a sample that, as a whole, favours compounds with a hit. Of some 83,000 tested, about 20% had one in any assay.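 96-well plates, one dose, 48 hours. Percent growth reported; active if below 10.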 A number with no mark means an inactive call. Active and inactive are the calls of the source.

The subject of the assay is HL-60(TB) leukemia. The experiment in a line: NCI-60 one-dose screen, 48 h (100 = growth as untreated, 0 = no growth, -100 = all killed). Conditions: 10 µM unless noted.
In the case of `Nc1cc2ccccc2c(=O)n1NC(=O)c1ccc(I)cc1`, the growth was 77%.
Consider `NC(=S)Nc1cccc(NC(N)=S)c1`, for which the growth was 99.1%.
In the case of `Cn1cc(-c2cc(N)n3nc(-c4c[nH]c5ccccc45)cc3n2)c2cc(Br)ccc21` it was -18.3% (active).
As for `O=C1Nc2cc(-c3ccc(NS(=O)(=O)c4ccc([N+](=O)[O-])cc4)cc3)ccc2/C1=C/c1ccc[nH]1`, the growth was 13.7%.
In the case of `CN(CCF)c1ccc(/C=C/C(=O)c2ccc(N)cc2O)cc1`, the growth was 58%.
For `CC1=C2C(=C[C@@](C)(CO)[C@@H]2O)/C(=N\N)[C@](C)(O)C12CC2`, the growth was -22.1% (active).
In the case of `Brc1ccc(-c2n(Cc3ccc4ccccc4c3)c(-c3ccccc3)c(-c3ccccc3)[n+]2Cc2ccc3ccccc3c2)cc1` it was -5.57% (active).

These data come from PubChem BioAssay (NCI).
